Screens: PubChem, SRMLSC
Spn DPM-DC inh – S. pneumoniae DPM-DC inhibitors, primary screen, biochemical, PK/LDH-coupled NADH fluorescence; AID 556, 2006; purified DPM-DC; calls only at 10 µM; actives 0.49% (n = 65,000);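 active means the 320 compounds with the highest percent inhibition in the single-dose primary screen, excluding strongly autofluorescent ones, cut at about 32% in these data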;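 further: kinetic rate of NADH fluorescence loss reporting ADP formed by the decarboxylase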
NADH coupling – inhibitors of PK/LDH coupling enzymes, profiling panel, artefact control, biochemical, MLSMR library; coupled PK/LDH NADH assays, four targets; IC50, µM (titrated, usually from 10 µM); actives 0.02% (n = 65,000);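 active means single-dose screening hits from any of four coupled enzyme assays that gave an IC50 when retested across doses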;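 further: the DPM-DC format reads NADH fluorescence rather than 340 nm absorbance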
Abs 340nm – compound light absorbance at 340 nm, profiling panel, artefact control, biochemical, MLSMR library, data from PS, PMK, MK assays | compound absorbance at 340 nm, fold over control | fold change at 10 µM | 65,000 tested, under 10 active | AID 708, 2007;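 active means at 10 µM dose, initial 340 nm absorbance at least 2 fold that of control wells; inactive means change under 2 fold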;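 further: initial absorbance extrapolated from kinetic A340 decline of NADH oxidation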
MK inhibit – S. pneumoniae MK inhibitors, primary screen, biochemical, PK/LDH-coupled NADH absorbance | mevalonate kinase [Streptococcus pneumoniae D39] | purified MK, PK/LDH-coupled NADH absorbance 340 nm | inhibition, % at 10 µM | actives 0.48% (n = 65,000);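 active means ranked among the strongest by inhibition in the single 10 µM screen, a fixed top-ranked set picked for dose follow-up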
PMK inhibit – S. pneumoniae PMK inhibitors, primary screen, biochemical, mevalonate pathway, pilot trial included. purified PMK, PK/LDH-coupled NADH absorbance 340 nm. phosphomevalonate kinase (Streptococcus pneumoniae D39). AID 539, 2006. inhibition, % at 10 µM. actives 0.49% (n = 65,000);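 active means top-ranked compounds by inhibition in the single 10 µM screen, taking a fixed number of the strongest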
Autofluor 339 – intrinsic fluorescence of library compounds, ex339/em460 – biochemical, MLSMR library, data from DPM-DC assay, artefact control, profiling panel | compound autofluorescence, ex339/em460 nm, NADH buffer; hits give high values; 1 = no-compound wells, NADH background | fluorescence fold increase at 10 µM | actives 5.5% (n = 65,000) | AID 709, 2007;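 active means at 10 µM, mean starting fluorescence two-fold or more over control wells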;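 further: signal is the first read of a kinetic run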
Of the large screens only hits and unclear results are named; the others gave an inactive call. This is a sample that favours compounds with a hit; in the whole collection about 6.5% have one here.

CC(=O)N1CCc2c(sc(NC(=O)CN3C(=O)CCC3=O)c2C(N)=O)C1	none
CCOC(=O)C1=CN(C)C=C(C(=O)OCC)C1c1ccsc1	Autofluor 339 4.8 (not shown: Spn DPM-DC inh)
COC(=O)c1[nH]c2ccc(C)cc2c1NC(=O)CN1CCC(C)CC1	none
COc1ccc(-n2cnnc2SCC(=O)N(C)C2CCS(=O)(=O)C2)cc1 (configuration not stated)	none
CCOC(=O)c1cc2nc(Nc3ccc(OC)cc3)sc2s1	Spn DPM-DC inh active
NC(=O)c1ccsc1NC(=O)c1nc(-c2ccccc2)n(-c2ccccc2)n1	Spn DPM-DC inh active
CCOC(=O)c1cnn2c(C)cc(-c3ccccc3)nc12	Autofluor 339 3.71 (not shown: Spn DPM-DC inh)
COc1ccc2cc3cc(C(=O)NCCN4CCN(Cc5ccccc5)CC4)oc3nc2c1	Autofluor 339 5.2 (not shown: Spn DPM-DC inh)
Cc1cc(C)n(-c2nc3sc4c(c3c3nnc(SCC(N)=O)n23)CC(C)(C)OC4)n1	Autofluor 339 2.7
CCOc1ccc2nc(NCCCNS(=O)(=O)c3ccccc3)c(C#N)cc2c1	Autofluor 339 2.3
CCCn1nc(NC(=O)c2cccs2)c2cc3cc(OC)ccc3nc21	Autofluor 339 2.03 (not shown: Spn DPM-DC inh)
CS(=O)(=O)c1nc(-c2cccs2)cc(C(F)(F)F)n1	Autofluor 339 2.2 (not shown: Spn DPM-DC inh)
COc1cc(-c2nnc(-c3cccs3)o2)cc(OC)c1OC	Autofluor 339 2.5
Cc1cccc2cc(COC(=O)c3ccccn3)c(=O)[nH]c12	none
COc1ccc2[nH]c(=O)c(CN(C(=O)NC3CCCCC3)C3CCCC3)cc2c1	Autofluor 339 2.5
CCOc1ccc(N(Cc2cc3cc(OC)ccc3[nH]c2=O)S(C)(=O)=O)cc1	Autofluor 339 2.82
CCOC(=O)CCc1c(C)nc2cc(-c3ccccc3OC)[nH]n2c1=O	none
O=c1oc2c3c4c(cc2c2c1CCC2)OCCN4CCC3	Autofluor 339 2.2 (not shown: Spn DPM-DC inh)
Cc1ccc(OCCN2C(=O)OC(C)(C)C2(C)O)cc1 (configuration not stated)	none
COc1ccc(-c2ccc(-c3noc(-c4cccc(OC)c4)n3)c(OC)n2)cc1	Autofluor 339 3.83 (not shown: Spn DPM-DC inh)
CCN(CC)c1ccc(/C=N/n2c(=S)[nH]nc(C)c2=O)cc1	Spn DPM-DC inh active, NADH coupling 39µM
CCOC(=O)CCC(NC(=O)c1cncc(O)c1)C(=O)OCC (configuration not stated)	Autofluor 339 2.9
CC1(C)Cc2c(C#N)c(N3CCOCC3)nc(-c3ccccc3)c2CO1	Autofluor 339 2.24 (not shown: Spn DPM-DC inh)
CCN(CC)C(=O)c1sc2nc(-c3ccccn3)[nH]c(=O)c2c1C	Spn DPM-DC inh active, Autofluor 339 3.4
CCC(=O)N(Cc1cc2cc(OC)ccc2[nH]c1=O)c1ccc(C)cc1C	Autofluor 339 3.09
CS(=O)(=O)NCCSCc1ccco1	none
CC(=O)c1ccc(OCCCC(=O)OCC(=O)N2CCN(c3ccccc3)CC2)cc1	none
CS(=O)(=O)N1CCC(C(=O)Nc2ccc(Br)cc2F)CC1	none
Cc1cc(C)n2nc(NCc3ccccc3)nc2n1	Autofluor 339 3.6 (not shown: Spn DPM-DC inh)
CNC(=O)c1ccc(-c2sc3nc(N4CCOCC4)c4c(c3c2N)CCCC4)o1	Autofluor 339 2.2 (not shown: Spn DPM-DC inh)
CCOc1ccc(NC(=O)N(CCN(C)C)C(C)c2ccncc2)cc1 (configuration not stated)	none
CS(=O)(=O)Nc1ccc(C(=O)NC2CCCC2)cc1	none
COc1ccc(CCNc2oc(COc3ccccc3F)nc2C#N)cc1	none
CCOC(=O)c1cnn(CCOC(=O)Cc2cccs2)c1NC(=O)Cc1cccs1	none
COCc1cc(C)nc2sc(C(=O)Nc3nccs3)c(N)c12	Autofluor 339 2.2 (not shown: Spn DPM-DC inh)
CC1(C)Cc2c(C#N)c(NCCN3CCOCC3)nc(-c3ccco3)c2CO1	none
Cc1cccc(OCCC(=O)Nc2c(C)n(C)n(-c3ccccc3)c2=O)c1	none
c1ccc(N2CCOCC2)c(Nc2nc3ccccc3n3cnnc23)c1	none
COC(=O)c1[nH]c2ccc(C)cc2c1NC(=O)CN1CCN(c2ccccc2)CC1	Autofluor 339 2.13
COc1ccc(C(=O)Cn2c(=O)c(CCC(=O)O)nn3c4ccccc4nc23)cc1OC	Autofluor 339 2.8
O=S(=O)(NCc1ccc2c(c1)OCO2)c1cccc(S(=O)(=O)N2CCOCC2)c1	none
CC1=C(SCCC#N)S/C(=C2\SC(C)=C(SCCC#N)S2)S1	none
CCc1ccccc1NC(=O)c1cc(C2CC2)on1	none
COc1ccc(C(=O)COC(=O)CN2CC(=O)Oc3ccccc32)cc1Br	none
CCOc1ccccc1C(=O)N1CCN=C1SCc1cccnc1	none
CC1(c2ccc(Cl)cc2Cl)OCC(Cn2ccnc2)O1 (configuration not stated)	none
CCc1cc2c(=O)c(-c3nc4ccccc4n3C)c(COCC(=O)O)oc2cc1O	none
CSCC[C@@H](C(=O)O)N1Cc2ccccc2C1=O	none
COC(=O)C1=C(NC(=O)c2cccc(C)c2)CCS1	none
O=C(O)CC1NC(=O)N(c2ccc(Cl)cc2)C1=O (configuration not stated)	none
CN(C)/C=N/c1c(C(=O)NCc2ccccc2)nnn1Cc1ccccc1	none
Cc1cc2c(cc(C(=O)OCC(=O)NCc3cccs3)n2C(C)C)o1	none
Cn1c(=O)c2nc(-c3ccccc3)oc2c2ccccc21	Autofluor 339 5.01 (not shown: Spn DPM-DC inh)
CSc1nc(NC(C)(C)C)nc(Oc2ccc(=O)[nH]n2)n1	none
CCc1cc(=O)oc2cc(OC(C)=O)cc(OC(C)=O)c12	Autofluor 339 2.4 (not shown: Spn DPM-DC inh)
COc1ccc2[nH]c(=O)c(CN(C(C)=O)C3CCCCC3)cc2c1	Autofluor 339 3.5 (not shown: Spn DPM-DC inh)
CCCC(=O)Nc1ccc2oc(-c3ccc(OC)c(Br)c3)nc2c1	Autofluor 339 3.7 (not shown: Spn DPM-DC inh)
CC(C)C(c1nnnn1CCc1ccccc1)N1CCOCC1 (configuration not stated)	none
